# Source: PubChem BioAssay (EPA / NIEHS)
# Records with an inconclusive call do not appear. More than one record can exist for a structure, and the calls need not agree. Active and inactive are the calls of the source. Rule for the calls, unless noted: active = hit-call score of the fitted dose curve at least 0.9, where 1 is the maximum; inactive = score below 0.9.
# Legend:
# [1] = target: Estrogen-related receptor gamma (Homo sapiens) (UniProt P62508); assay: ATG_ERRg_TRANS: Attagene TRANS-FACTORIAL HepG2 Assay for human Estrogen-Related Receptor gamma (ERRg) (AID 2282977; active = hit-call score of the fitted dose curve at least 0.9, where 1 is the maximum;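 note: hits increase reporter signal over DMSO so potencies reflect activators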); conditions: HepG2 Attagene TRANS reporter, ERRg transactivation
# Chain of Estrogen-related receptor gamma (Homo sapiens) (P62508 whole entry, looked up, the tested form may be a part): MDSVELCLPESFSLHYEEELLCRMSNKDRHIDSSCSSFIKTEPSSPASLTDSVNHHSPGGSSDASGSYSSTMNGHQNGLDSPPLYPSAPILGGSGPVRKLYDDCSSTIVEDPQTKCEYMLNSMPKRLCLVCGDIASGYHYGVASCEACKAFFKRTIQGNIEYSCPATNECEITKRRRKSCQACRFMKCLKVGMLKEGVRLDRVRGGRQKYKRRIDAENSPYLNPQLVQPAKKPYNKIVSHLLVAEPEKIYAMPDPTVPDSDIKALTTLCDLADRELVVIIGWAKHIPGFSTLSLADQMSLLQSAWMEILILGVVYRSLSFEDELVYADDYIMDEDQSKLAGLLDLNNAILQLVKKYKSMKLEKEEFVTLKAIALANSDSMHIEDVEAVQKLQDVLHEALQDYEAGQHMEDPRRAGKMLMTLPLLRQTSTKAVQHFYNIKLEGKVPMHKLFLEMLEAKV
# Method in brief: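 Transient HepG2 transfectants, 24 h compound exposure, GAL4-UAS reporter mRNA by RT-PCR/6-FAM labelling/capillary electrophoresis; positive direction vs DMSO.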
# [2] = target: Glucocorticoid receptor (Homo sapiens) (UniProt P04150); assay: ATG_GR_TRANS: Attagene TRANS-FACTORIAL HepG2 Assay for human Glucocorticoid Receptor (GR) (AID 2282978; active = hit-call score of the fitted dose curve at least 0.9, where 1 is the maximum;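 note: activators score as hits since higher reporter transcript over DMSO is fitted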); conditions: HepG2 Attagene TRANS GR reporter, mRNA transcription
# Chain of Glucocorticoid receptor (Homo sapiens) (P04150 whole entry, looked up, the tested form may be a part): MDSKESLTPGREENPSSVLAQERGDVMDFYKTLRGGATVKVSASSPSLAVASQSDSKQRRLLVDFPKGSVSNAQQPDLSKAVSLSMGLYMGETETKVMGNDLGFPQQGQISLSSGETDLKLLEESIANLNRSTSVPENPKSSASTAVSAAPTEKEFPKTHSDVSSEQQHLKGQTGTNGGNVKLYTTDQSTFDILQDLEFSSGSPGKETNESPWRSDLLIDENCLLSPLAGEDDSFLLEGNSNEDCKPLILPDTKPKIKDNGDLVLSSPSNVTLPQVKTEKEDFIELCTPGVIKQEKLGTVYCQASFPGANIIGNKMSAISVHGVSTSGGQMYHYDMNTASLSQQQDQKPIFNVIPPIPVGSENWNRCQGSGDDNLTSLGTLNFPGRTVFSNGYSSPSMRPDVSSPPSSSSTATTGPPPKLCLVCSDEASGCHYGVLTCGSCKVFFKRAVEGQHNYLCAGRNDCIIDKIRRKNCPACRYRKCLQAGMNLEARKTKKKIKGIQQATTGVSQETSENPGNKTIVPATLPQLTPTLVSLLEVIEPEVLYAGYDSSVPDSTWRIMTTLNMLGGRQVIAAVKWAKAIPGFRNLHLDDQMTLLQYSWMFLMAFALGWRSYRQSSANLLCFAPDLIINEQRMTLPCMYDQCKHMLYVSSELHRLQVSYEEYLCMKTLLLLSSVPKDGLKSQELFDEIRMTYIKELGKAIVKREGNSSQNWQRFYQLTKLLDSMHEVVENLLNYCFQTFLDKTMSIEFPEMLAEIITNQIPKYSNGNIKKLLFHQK
# Method in brief: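 Exogenous NR-GAL4 fusion activity was assessed through induced GAL4-UAS reporter transcripts in transfected human HepG2 cells, quantified after 24 h by RT-PCR and fluorescent capillary electrophoresis with DMSO as baseline.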
# [3] = target: Bile acid receptor (Homo sapiens) (UniProt Q96RI1); assay: ATG_FXR_TRANS: Attagene TRANS-FACTORIAL HepG2 Assay for Farnesoid X Receptor (FXR) (AID 2282979; active = hit-call score of the fitted dose curve at least 0.9, where 1 is the maximum;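 note: hits raise reporter mRNA above DMSO so AC50 marks FXR activation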); conditions: HepG2 Attagene TRANS FXR-GAL4 reporter transcription
# Chain of Bile acid receptor (Homo sapiens) (Q96RI1 whole entry, looked up, the tested form may be a part): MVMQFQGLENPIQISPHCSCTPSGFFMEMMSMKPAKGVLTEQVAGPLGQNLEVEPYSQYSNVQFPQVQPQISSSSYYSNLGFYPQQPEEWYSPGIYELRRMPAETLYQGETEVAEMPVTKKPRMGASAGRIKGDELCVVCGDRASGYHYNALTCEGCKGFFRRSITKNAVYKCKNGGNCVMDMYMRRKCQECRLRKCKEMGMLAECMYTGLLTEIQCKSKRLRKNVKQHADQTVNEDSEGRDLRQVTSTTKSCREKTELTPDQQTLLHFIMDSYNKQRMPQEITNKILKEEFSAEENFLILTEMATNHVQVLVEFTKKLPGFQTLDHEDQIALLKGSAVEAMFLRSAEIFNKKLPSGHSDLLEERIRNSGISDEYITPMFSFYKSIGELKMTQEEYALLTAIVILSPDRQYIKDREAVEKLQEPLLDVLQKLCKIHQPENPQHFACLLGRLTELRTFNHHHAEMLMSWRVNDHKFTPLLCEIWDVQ
# Method in brief: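 Read-out: fluorescent reporter transcripts quantified by capillary electrophoresis after RT-PCR of total RNA. Source cells were HepG2 transiently carrying chimeric NR-GAL4 plus GAL4-UAS reporter units, dosed 24 h. Activity fitted upward relative to DMSO baseline.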
# [4] = target: Oxysterols receptor LXR-alpha (Homo sapiens) (UniProt Q13133); assay: ATG_LXRa_TRANS: Attagene TRANS-FACTORIAL HepG2 Assay for human Liver X Receptor alpha (LXRa) (AID 2282980; active = hit-call score of the fitted dose curve at least 0.9, where 1 is the maximum); conditions: HepG2 Attagene TRANS reporter, LXRa transactivation
# Chain of Oxysterols receptor LXR-alpha (Homo sapiens) (Q13133 whole entry, looked up, the tested form may be a part): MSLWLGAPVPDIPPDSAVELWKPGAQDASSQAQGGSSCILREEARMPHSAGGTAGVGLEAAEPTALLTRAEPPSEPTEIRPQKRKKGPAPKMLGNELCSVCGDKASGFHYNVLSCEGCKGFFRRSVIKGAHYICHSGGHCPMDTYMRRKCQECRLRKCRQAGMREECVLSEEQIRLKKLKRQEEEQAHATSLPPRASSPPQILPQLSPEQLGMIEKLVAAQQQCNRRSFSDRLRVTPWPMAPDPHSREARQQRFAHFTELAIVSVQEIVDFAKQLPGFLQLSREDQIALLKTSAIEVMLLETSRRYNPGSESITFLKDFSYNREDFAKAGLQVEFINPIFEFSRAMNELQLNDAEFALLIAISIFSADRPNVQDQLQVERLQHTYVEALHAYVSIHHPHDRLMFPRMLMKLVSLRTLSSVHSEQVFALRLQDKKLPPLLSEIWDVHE
# Method in brief: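 Read-out: reporter transcript levels by RT-PCR plus capillary electrophoresis, fluorescence intensity. Transiently transfected HepG2, exogenous NR-GAL4 chimera, GAL4-UAS reporters; 24 h compound exposure. Activity = increase over DMSO negative control.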
# [5] = target: Oxysterols receptor LXR-beta (Homo sapiens) (UniProt P55055); assay: ATG_LXRb_TRANS: Attagene TRANS-FACTORIAL HepG2 Assay for human Liver X Receptor beta (LXRb) (AID 2282981; active = hit-call score of the fitted dose curve at least 0.9, where 1 is the maximum); conditions: HepG2 Attagene TRANS GAL4-LXRb reporter, mRNA
# Chain of Oxysterols receptor LXR-beta (Homo sapiens) (P55055 whole entry, looked up, the tested form may be a part): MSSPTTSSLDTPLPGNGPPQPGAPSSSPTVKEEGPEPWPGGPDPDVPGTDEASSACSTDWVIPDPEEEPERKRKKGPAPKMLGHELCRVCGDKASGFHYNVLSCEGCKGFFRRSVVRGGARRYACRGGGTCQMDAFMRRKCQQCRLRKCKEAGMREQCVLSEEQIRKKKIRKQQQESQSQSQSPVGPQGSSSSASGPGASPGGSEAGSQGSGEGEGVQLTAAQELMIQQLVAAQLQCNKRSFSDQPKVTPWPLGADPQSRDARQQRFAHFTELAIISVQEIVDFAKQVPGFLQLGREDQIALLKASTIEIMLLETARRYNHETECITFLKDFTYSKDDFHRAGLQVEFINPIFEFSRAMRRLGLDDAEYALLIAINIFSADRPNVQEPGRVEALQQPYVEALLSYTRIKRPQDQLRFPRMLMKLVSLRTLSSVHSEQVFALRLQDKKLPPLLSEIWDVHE
# Method in brief: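 HepG2 cells transiently transfected with multiple reporter transcription units carrying chimeric NR-Gal4 proteins acting on GAL4-UAS reporters; compound exposure 24 h. Reporter mRNA quantified by RT-PCR, 6-FAM labelling, HpaI digestion and capillary electrophoresis; gain of signal versus DMSO.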
# [6] = ATG_M_06_TRANS: Attagene TRANS-FACTORIAL HepG2 Assay for M06 Transcription Factor (Internal Marker) (AID 2282983; active = hit-call score of the fitted dose curve at least 0.9, where 1 is the maximum); conditions: HepG2 Attagene TRANS M06 internal marker reporter
# Method in brief: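 After a 24 h chemical treatment of transfected HepG2, RNA underwent DNase I treatment, reverse transcription and reporter-specific PCR; labelled, HpaI-digested products were sized by capillary electrophoresis. Signal increase relative to DMSO defined activity.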
# [7] = ATG_M_32_TRANS: Attagene TRANS-FACTORIAL HepG2 Assay for M32 Transcription Factor (Internal Marker) (AID 2282984; active = hit-call score of the fitted dose curve at least 0.9, where 1 is the maximum;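 note: transcript level of a background control reporter unit measured by RT-PCR and capillary electrophoresis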); conditions: HepG2 Attagene TRANS M32 internal marker reporter
# Method in brief: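 HepG2 cells transiently transfected with multiple GAL4-UAS reporter transcription units, dosed for 24 hours; reporter mRNA quantified by RT-PCR, 6-FAM primer extension, HpaI digestion and capillary electrophoresis. Gain-of-signal fitted versus DMSO baseline; internal background-control marker.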
# [8] = target: Transcriptional activator Myb (Homo sapiens) (UniProt P10242); assay: ATG_Myb_CIS: Attagene CIS-FACTORIAL HepG2 Assay for human Myeloblastosis (Myb) Proto-Oncogene Transcription Factor (AID 2282986); conditions: HepG2 Attagene CIS-FACTORIAL Myb reporter transcription; actives raise or lower the signal
# Method in brief: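 In this HepG2 transient-transfection format, cis-regulated reporter mRNA is quantified 24 h post-dosing by RT-PCR with capillary electrophoresis, fitted bidirectionally to DMSO baseline.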
# [9] = target: Nuclear respiratory factor 1 (Homo sapiens) (UniProt Q16656); assay: ATG_NRF1_CIS: Attagene CIS-FACTORIAL HepG2 Assay for human Nuclear Respiratory Factor 1 (NRF1) Orphan Gene (AID 2282987); conditions: HepG2 NRF1 cis-element reporter, Attagene multiplex; actives raise or lower the signal
# Chain of Nuclear respiratory factor 1 (Homo sapiens) (Q16656 whole entry, looked up): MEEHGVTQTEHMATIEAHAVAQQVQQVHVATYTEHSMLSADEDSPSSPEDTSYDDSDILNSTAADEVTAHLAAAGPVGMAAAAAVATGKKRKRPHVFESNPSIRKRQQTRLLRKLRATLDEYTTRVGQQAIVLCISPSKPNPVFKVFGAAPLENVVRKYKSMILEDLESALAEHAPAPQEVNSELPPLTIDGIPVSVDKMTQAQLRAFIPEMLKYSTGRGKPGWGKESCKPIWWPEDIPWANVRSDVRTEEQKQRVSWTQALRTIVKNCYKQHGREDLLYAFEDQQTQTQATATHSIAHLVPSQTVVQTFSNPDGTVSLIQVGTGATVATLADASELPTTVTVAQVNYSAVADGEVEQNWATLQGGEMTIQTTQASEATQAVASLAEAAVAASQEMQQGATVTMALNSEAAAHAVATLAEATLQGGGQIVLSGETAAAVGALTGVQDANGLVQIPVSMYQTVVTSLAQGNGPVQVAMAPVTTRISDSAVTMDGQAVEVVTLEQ
# Method in brief: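 Using DMSO as baseline, gain- or loss-of-signal was fitted for reporter mRNA levels in HepG2 cells transiently transfected with cis-regulated reporter units. Samples were taken 24 h after dosing and read by RT-PCR with capillary electrophoresis.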
# [10] = ATG_NFI_CIS: Attagene CIS-FACTORIAL HepG2 Assay for human Nuclear Factor I (NFI) (AID 2282989); conditions: HepG2 cis-regulatory reporter, NFI response element transcription; actives raise or lower the signal
# Method in brief: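 Reporter transcripts were measured by RT-PCR with fluorescent primer extension and capillary electrophoresis 24 h post-treatment. HepG2 cells carried transiently transfected cis-regulated reporter constructs reporting endogenous factor activity; gain or loss fitted against DMSO baseline.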
# [11] = target: Myc proto-oncogene protein (Homo sapiens) (UniProt P01106); assay: ATG_Myc_CIS: Attagene CIS-FACTORIAL HepG2 Assay for human Myelocytomatosis (Myc) Proto-Oncogene Transcription Factor (AID 2282990); conditions: HepG2, Attagene cis-reporter transcription factor activity; actives raise or lower the signal
# Method in brief: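 DMSO-normalised, bidirectionally fitted reporter mRNA signal. HepG2 cells transfected with cis reporter constructs, treated 24 h; transcripts detected by RT-PCR, 6-FAM primer extension and CE.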
# [12] = ATG_NF_kB_CIS: Attagene CIS-FACTORIAL HepG2 Assay for human Nuclear Factor Kappa B (NF-kB) (AID 2282991); conditions: HepG2 Attagene cis-factorial NF-kB reporter mRNA; actives raise or lower the signal
# Method in brief: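 Endpoint from a 52-component multiplexed HepG2 reporter panel: cis-regulated transcription units transiently transfected, 24 h dosing, reporter mRNA quantified by RT-PCR and capillary electrophoresis, scored as increase or decrease against DMSO.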
# [13] = ATG_NRF2_ARE_CIS: Attagene CIS-FACTORIAL HepG2 Assay for human Nuclear Factor Erythroid 2 Related Factor 2 (NFR2) response to Antioxidant Response Elements (ARE) (AID 2282992); conditions: HepG2 Attagene ARE/NRF2 reporter, transcription factor activity; actives raise or lower the signal;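 for AC50: reporter mRNA level measured by RT-PCR and capillary electrophoresis fluorescence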
# Method in brief: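 Cis-factorial assay: transfected HepG2 reporter library, 24 h dosing, mRNA readout via RT-PCR/CE; DMSO-referenced bidirectional analysis.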
# [14] = ATG_Oct_MLP_CIS: Attagene CIS-FACTORIAL HepG2 Assay for human Octamer-Binding Transcription Factor (Oct) (AID 2282993); conditions: HepG2 Attagene cis-factorial Oct reporter, mRNA; actives raise or lower the signal
# Method in brief: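 Readout is reporter transcript level from RT-PCR with fluorescent primer extension and capillary electrophoresis, fitted in both directions against DMSO. Transfected HepG2 reporter units report endogenous factor activity after 24 h dosing.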
# [15] = target: Cellular tumor antigen p53 (Homo sapiens) (UniProt P04637); assay: ATG_p53_CIS: Attagene CIS-FACTORIAL HepG2 Assay for human p53 Transcription Factor (AID 2282994); conditions: HepG2 p53 cis-element reporter, Attagene mRNA; actives raise or lower the signal
# Chain of Cellular tumor antigen p53 (Homo sapiens) (P04637 whole entry, looked up): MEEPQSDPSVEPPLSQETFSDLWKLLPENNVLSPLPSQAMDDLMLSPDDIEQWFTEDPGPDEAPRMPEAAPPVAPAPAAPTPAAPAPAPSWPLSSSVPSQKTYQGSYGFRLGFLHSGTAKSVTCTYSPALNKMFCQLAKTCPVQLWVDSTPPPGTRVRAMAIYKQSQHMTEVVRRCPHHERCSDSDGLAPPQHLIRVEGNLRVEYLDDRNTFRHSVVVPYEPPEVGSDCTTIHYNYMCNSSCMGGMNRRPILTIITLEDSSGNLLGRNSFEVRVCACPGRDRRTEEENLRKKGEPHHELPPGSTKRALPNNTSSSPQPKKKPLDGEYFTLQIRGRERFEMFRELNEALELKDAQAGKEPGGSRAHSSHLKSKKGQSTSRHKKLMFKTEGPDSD
# Method in brief: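 Using HepG2 hepatoma cells carrying cis-acting multiplexed reporters, mRNA induction is detected after a 24 h exposure. Gain- and loss-of-signal responses are fitted relative to DMSO-treated cells.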
# [16] = BSK_3C_TissueFactor: BioMAP Diversity Plus: 3C Assay for Tissue Factor Biomarker Activity (AID 2282997); conditions: BioMAP 3C HUVEC, tissue factor biomarker readout; actives raise or lower the signal
# Method in brief: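 Human vascular primary cells (umbilical vein endothelium) received test chemical; Tissue Factor was determined by ELISA at 24 h, and both gain and loss of signal versus DMSO were fitted.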
# [17] = BSK_3C_uPAR: BioMAP Diversity Plus: 3C Assay for Urokinase-type plasminogen activator receptor (uPAR) Biomarker Activity (AID 2282998); conditions: BioMAP 3C HUVEC, uPAR biomarker ELISA; actives raise or lower the signal
# Method in brief: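 Cell-surface uPAR on HUVEC (3C system) read by ELISA at 24 h post-treatment, with DMSO as baseline and fitting in both directions. Parallel cultures stained with SRB to flag overt cytotoxicity.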
# [18] = BSK_3C_VCAM1: BioMAP Diversity Plus: 3C Assay for Vascular cell adhesion molecule 1 (VCAM1) Biomarker Activity (AID 2282999); conditions: BioMAP 3C HUVEC, VCAM1 ELISA, cytokine-stimulated; actives raise or lower the signal
# Method in brief: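 Human umbilical vein endothelial cells were dosed with compound for 24 h, after which cell-surface VCAM-1 was quantified by ELISA. Bidirectional curve fitting used DMSO as negative control and activity baseline.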
# [19] = target: Hepatocyte nuclear factor 4-alpha (Homo sapiens) (UniProt P41235); assay: ATG_HNF4a_TRANS: Attagene TRANS-FACTORIAL HepG2 Assay for human Hepatocyte Nuclear Factor 4 alpha (HNF4a) (AID 2282982; active = hit-call score of the fitted dose curve at least 0.9, where 1 is the maximum); conditions: HepG2 HNF4a transactivation reporter, mRNA readout
# Chain of Hepatocyte nuclear factor 4-alpha (Homo sapiens) (P41235 whole entry, looked up, the tested form may be a part): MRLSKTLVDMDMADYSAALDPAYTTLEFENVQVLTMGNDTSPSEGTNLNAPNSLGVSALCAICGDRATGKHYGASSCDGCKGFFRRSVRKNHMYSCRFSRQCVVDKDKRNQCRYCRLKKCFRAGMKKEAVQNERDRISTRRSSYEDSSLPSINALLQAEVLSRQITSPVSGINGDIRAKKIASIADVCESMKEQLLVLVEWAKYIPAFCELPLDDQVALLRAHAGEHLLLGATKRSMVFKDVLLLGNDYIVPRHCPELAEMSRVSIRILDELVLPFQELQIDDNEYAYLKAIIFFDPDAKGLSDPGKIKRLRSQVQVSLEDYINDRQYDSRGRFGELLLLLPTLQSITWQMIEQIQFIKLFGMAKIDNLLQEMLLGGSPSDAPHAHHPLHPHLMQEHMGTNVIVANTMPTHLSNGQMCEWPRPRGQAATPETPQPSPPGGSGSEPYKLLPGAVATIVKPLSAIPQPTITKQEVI
# Method in brief: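 HepG2 cells transiently transfected with multiplexed GAL4-UAS reporter units responsive to chimeric NR-GAL4 proteins; compound exposure 24 h. Reporter mRNA quantified by RT-PCR, 6-FAM labelling, HpaI digestion and capillary electrophoresis; gain of signal versus DMSO baseline.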
# [20] = target: Nuclear receptor subfamily 4 group A member 2 (Homo sapiens) (UniProt P43354); assay: ATG_NURR1_TRANS: Attagene TRANS-FACTORIAL HepG2 Assay for human Nuclear Receptor Related Protein 1 (NURR1) (AID 2282985; active = hit-call score of the fitted dose curve at least 0.9, where 1 is the maximum); conditions: HepG2 Attagene TRANS reporter, mRNA readout
# Chain of Nuclear receptor subfamily 4 group A member 2 (Homo sapiens) (P43354 whole entry, looked up, the tested form may be a part): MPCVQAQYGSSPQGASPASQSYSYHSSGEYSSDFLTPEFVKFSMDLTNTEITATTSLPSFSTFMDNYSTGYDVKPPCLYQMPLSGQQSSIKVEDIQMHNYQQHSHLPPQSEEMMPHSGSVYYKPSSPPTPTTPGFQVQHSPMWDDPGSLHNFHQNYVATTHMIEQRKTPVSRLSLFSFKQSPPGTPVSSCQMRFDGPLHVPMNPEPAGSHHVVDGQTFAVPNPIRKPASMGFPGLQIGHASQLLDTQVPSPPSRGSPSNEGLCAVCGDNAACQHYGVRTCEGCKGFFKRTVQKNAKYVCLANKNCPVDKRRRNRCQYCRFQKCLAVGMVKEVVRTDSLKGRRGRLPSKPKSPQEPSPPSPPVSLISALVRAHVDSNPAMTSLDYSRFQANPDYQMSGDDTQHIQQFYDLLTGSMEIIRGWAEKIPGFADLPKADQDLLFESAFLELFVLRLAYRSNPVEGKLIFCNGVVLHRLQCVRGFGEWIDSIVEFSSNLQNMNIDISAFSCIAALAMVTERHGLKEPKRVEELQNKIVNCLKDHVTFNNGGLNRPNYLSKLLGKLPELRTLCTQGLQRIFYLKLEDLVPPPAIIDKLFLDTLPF
# Method in brief: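 HepG2 cells transiently transfected with GAL4-UAS reporter units and chimeric NR-Gal4 constructs; chemical exposure 24 h. Reporter mRNA quantified by RT-PCR, fluorescent labelling and capillary electrophoresis; gain of signal fitted relative to DMSO baseline.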
structure (smiles),measurement,setting,value
Cc1ccc(O)c(-n2nc3ccccc3n2)c1,outcome,[1],inactive
same,outcome,[2],inactive
same,outcome,[3],inactive
same,outcome,[4],inactive
same,outcome,[5],inactive
same,outcome,[6],inactive
same,outcome,[7],inactive
same,outcome,[8],inactive
same,outcome,[9],inactive
same,outcome,[10],inactive
same,outcome,[11],inactive
same,outcome,[12],inactive
same,AC50,[13],4.95 µM (active)
same,outcome,[14],inactive
same,outcome,[15],inactive
same,outcome,[16],inactive
same,outcome,[17],inactive
same,outcome,[18],inactive
OCC(F)(F)C(F)(F)C(F)(F)C(F)(F)C(F)(F)C(F)(F)C(F)(F)C(F)(F)CO,outcome,[2],inactive
same,outcome,[3],inactive
same,AC50,[4],10.5 µM (active)
same,outcome,[5],inactive
same,outcome,[19],inactive
same,outcome,[6],inactive
same,outcome,[7],inactive
same,outcome,[20],inactive
same,outcome,[8],inactive
same,outcome,[9],inactive
same,outcome,[10],inactive
same,outcome,[11],inactive
same,outcome,[12],inactive
same,outcome,[13],inactive
same,outcome,[14],inactive
same,outcome,[15],inactive
same,outcome,[16],inactive
same,AC50,[17],7.66 µM (active)
same,outcome,[17],inactive
same,outcome,[18],inactive
FC(F)(F)C(F)(F)C(F)(F)CC1CO1 (centres undefined),outcome,[1],inactive
same,outcome,[2],inactive
same,outcome,[3],inactive
same,outcome,[4],inactive
same,outcome,[5],inactive
same,outcome,[6],inactive
same,outcome,[7],inactive
same,outcome,[20],inactive
same,outcome,[8],inactive
same,outcome,[9],inactive
same,outcome,[10],inactive
same,outcome,[12],inactive
same,outcome,[13],inactive
same,outcome,[14],inactive
same,outcome,[15],inactive
same,outcome,[16],inactive
same,outcome,[17],inactive
same,outcome,[18],inactive
CCC(C)CO (centres undefined),outcome,[1],inactive
same,outcome,[2],inactive
same,outcome,[3],inactive
same,outcome,[4],inactive
same,outcome,[5],inactive
same,outcome,[6],inactive
same,outcome,[7],inactive
same,outcome,[20],inactive
same,outcome,[8],inactive
same,outcome,[9],inactive
same,outcome,[10],inactive
same,outcome,[11],inactive
same,outcome,[12],inactive
same,outcome,[13],inactive
same,outcome,[14],inactive
same,outcome,[15],inactive
C[C@]12CC[C@H]3C(=CCc4cc(O)ccc43)[C@@H]1CCC2=O,outcome,[2],inactive
same,outcome,[3],inactive
same,outcome,[4],inactive
same,outcome,[5],inactive
same,outcome,[19],inactive
same,outcome,[6],inactive
same,outcome,[7],inactive
same,outcome,[20],inactive
same,outcome,[8],inactive
same,outcome,[9],inactive
same,outcome,[10],inactive
same,outcome,[11],inactive
same,outcome,[13],inactive
same,outcome,[14],inactive
same,outcome,[15],inactive
same,outcome,[16],inactive
same,outcome,[17],inactive
same,outcome,[18],inactive
O=C(Cl)C(F)(F)C(F)(F)C(F)(F)C(F)(F)C(F)(F)C(F)(F)F,outcome,[2],inactive
same,outcome,[3],inactive
same,outcome,[4],inactive
same,outcome,[5],inactive
same,outcome,[19],inactive
same,outcome,[6],inactive
same,outcome,[7],inactive
same,outcome,[20],inactive
same,outcome,[8],inactive
same,outcome,[9],inactive
same,outcome,[10],inactive
same,outcome,[11],inactive
same,outcome,[12],inactive
same,outcome,[14],inactive
same,outcome,[15],inactive
same,outcome,[16],inactive
same,outcome,[17],inactive
same,outcome,[18],inactive
O=C(O)C(F)(F)C(F)(F)C(F)(F)OC(F)(F)F,outcome,[1],inactive
same,outcome,[2],inactive
same,outcome,[3],inactive
same,outcome,[4],inactive
same,outcome,[5],inactive
same,outcome,[19],inactive
same,outcome,[6],inactive
same,outcome,[20],inactive
same,outcome,[8],inactive
same,outcome,[9],inactive
same,outcome,[10],inactive
same,outcome,[11],inactive
same,outcome,[12],inactive
same,outcome,[14],inactive
same,outcome,[15],inactive
same,outcome,[16],inactive
same,outcome,[17],inactive
same,outcome,[18],inactive
CCCCCCCC/C=C\CCCCCCCC(=O)N(C)CC(=O)O,outcome,[1],inactive
same,outcome,[2],inactive
same,outcome,[3],inactive
same,outcome,[6],inactive
same,outcome,[7],inactive
same,outcome,[8],inactive
same,outcome,[9],inactive
same,outcome,[10],inactive
same,outcome,[11],inactive
same,outcome,[12],inactive
same,outcome,[13],inactive
same,outcome,[14],inactive
same,outcome,[15],inactive
